Several values for one entry are separate records, joined by “and”; a condition that tells them apart may be missing. Equal values may be shown once. Compounds without any hit were thinned out: in the full panel of roughly 83,000, 20% have a hit.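 The test compound was applied at a single concentration to cells in 96-well plates for 48 hours, and percent growth was recorded.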 Activity calls are given as the source filed them.
Tested on: SR leukemia
Test: NCI-60 one-dose screen, 48 h (100 = growth as untreated, 0 = no growth, -100 = all killed)
Conditions: 0.01 µM
Protocol: Growth inhibition of the SR human tumor cell line is measured as a screen for anti-cancer activity. Cells are grown in 96 well plates and exposed to the test compound for 48 hours. Compounds are tested at a single concentration, which is 10^-5 M for most compounds. The reported endpoint is percent growth (GI% or GIPRCNT), where numbers from 0 - 100% represent growth inhibition, and numbers from -100% - 0 represent cell death. For example, a value of 40 represents 60% growth inhibition. A value of 0 means no net growth occurred over the course of the experiment. A value of -40 indicates 40% of cells at the beginning of the experiment died by the end of the experiment. A value of -100 means all cells are dead at the end of the experiment.
NCI-60 Human Tumor Cell Lines Screen was performed using the standard one-dose NCI protocol, which is described in more detail at https://dtp.cancer.gov/discovery_development/nci-60/default.htm.
Compounds with GIPRCNT values below 10 were considered active. Activity score was based on GIPRCNT using the following formula: […]
Score is 0 for GIPRCNT values of 100 or above, 50 for GIPRCNT values of 0, and 100 for GIPRCNT values of -100.

| SMILES | growth |
| --- | --- |
| CC(=O)O[C@H]1C(=O)[C@@]2(C)[C@H]([C@H](OC(=O)c3ccccc3)[C@]3(O)C[C@H](OC(=O)[C@H](O)[C@@H](NC(=O)c4ccccc4)c4ccccc4)C(C)=C1C3(C)C)[C@]1(OC(C)=O)CO[C@@H]1C[C@@H]2O | 19.1% (inactive) |

Same assay, conditions: 2.5 µM

| SMILES | growth |
| --- | --- |
| CC(=O)O[C@H]1C(=O)[C@@]2(C)[C@H]([C@H](OC(=O)c3ccccc3)[C@]3(O)C[C@H](OC(=O)[C@H](O)[C@@H](NC(=O)c4ccccc4)c4ccccc4)C(C)=C1C3(C)C)[C@]1(OC(C)=O)CO[C@@H]1C[C@@H]2O | 7.15% (active) |

Same assay, conditions: 5 µM

| SMILES | growth |
| --- | --- |
| CC(=O)O[C@H]1C(=O)[C@@]2(C)[C@H]([C@H](OC(=O)c3ccccc3)[C@]3(O)C[C@H](OC(=O)[C@H](O)[C@@H](NC(=O)c4ccccc4)c4ccccc4)C(C)=C1C3(C)C)[C@]1(OC(C)=O)CO[C@@H]1C[C@@H]2O | 9.15% (active) |

Same assay, conditions: 10 µM

| SMILES | growth |
| --- | --- |
| Cc1c(-c2ccccc2)[nH]c2ccccc12 | 102% (inactive) |
| COc1cccc(C(c2cc3c(cc2O)OCO3)N2CCOCC2)c1OC (stereo unspecified) | 89.5% (inactive) |
| CC(=O)O[C@H]1C(=O)[C@@]2(C)[C@H]([C@H](OC(=O)c3ccccc3)[C@]3(O)C[C@H](OC(=O)[C@H](O)[C@@H](NC(=O)c4ccccc4)c4ccccc4)C(C)=C1C3(C)C)[C@]1(OC(C)=O)CO[C@@H]1C[C@@H]2O | -2.72% (active) and 12.2% (inactive) |
| CC[C@@]1(OC(=O)CN(C)C)C(=O)OCc2c1cc1n(c2=O)Cc2cc3c(N)cccc3nc2-1 | -3.07% (active) |
| O=C1c2cccc3cc([N+](=O)[O-])cc(c23)C(=O)N1CCN1CCCC1 | -34.6% (active) |
| NCc1c(O)ccc2ccccc12 | 87.8% (inactive) |
| O=C1C=CC(=O)N1c1ccc(N2C(=O)C=CC2=O)cc1 | 0.0539% (active) |
| S=P(N1CC1)(N1CC1)N1CC1 | 35.4% (inactive) |
| CC1CCC2(C(=O)O)CCC3(C)C(=CCC4C5(C)CC(O)C(O)C(C)(CO)C5C(O)CC43C)C2C1C (stereo unspecified) | 105% (inactive) |
| CCC(C)(c1ccc(O)c(C)c1)c1ccc(O)c(C)c1 | 113% (inactive) |
| COc1ccc(C(C#N)=C2C=CC(=NO)C=C2)cc1 | 49.8% (inactive) |
| O=C1c2ccccc2CCC1(Br)Br | 0.0746% (active) |
| Cn1c2nc3ccccc3c-2nc2ccccc21 | 83.5% (inactive) and 91.1% (inactive) |
| Cn1ncc2cc3c(Nc4ccc(Cl)cc4)cccc3nc21 | 84.8% (inactive) |
| S=C1SCN(CCc2ccccc2)CN1CCc1ccccc1 | 61.2% (inactive) |
| Cc1cc(O)c2c(c1O)C(=O)C13C(=C2O)C(=O)C2C(O)C1C1C(O)C3C(=O)C3=C(O)c4c(O)cc(C)c(O)c4C(=O)C321 (stereo unspecified) | 12.6% (inactive) |

| SMILES | growth |
| --- | --- |
| O=C(NC(=S)Nc1ccccn1)c1ccccc1 | 112% (inactive) |
| O=C(O)c1ccccc1.[Ag] | 102% (inactive) |
| Cc1cc(C)c(N2C(=O)CC(Sc3ccccc3N)C2=O)c(C)c1 (stereo unspecified) | 23.4% (inactive) |
| CN(C)c1ccc(/C=C/c2ccnc3ccccc23)cc1N | 41.4% (inactive) |
| N#C/C(=C/N1C(=O)/C(=C/c2ccc([N+](=O)[O-])cc2)SC1=S)c1nc2ccccc2s1 | 73.8% (inactive) |
| O=Nc1ccc(Nc2ccccc2)cc1 | 28.2% (inactive) |
| O=C(CNS(=O)(=O)Cc1ccccc1)NNc1ccccc1 | 39.2% (inactive) |
| O=C1C(Cl)=C(Cl)C(Cl)(Cl)C(Cl)C1(Cl)Cl (stereo unspecified) | 90.2% (inactive) |
| ClCCn1c(CCl)nc2ccc(Cl)cc21 | -32.4% (active) |
| Nc1nc(N)c2cc(Sc3ccc4ccccc4c3)ccc2n1 | -26.3% (active) |
| COc1ccc2c(c1)[nH]c1c(/C=C/c3ccccc3)nccc12 | 29.3% (inactive) |
| O=S(=O)(c1cc(Cl)ccc1O)c1cc(Cl)ccc1O | 84.6% (inactive) |
| N#CC(=C1C=CC(=NO)C=C1)c1ccccc1 | -17.5% (active) |
| Cc1cc(Cl)ccc1NC(=O)/C(Cl)=C1/Sc2ccccc2NC1=O | 100% (inactive) |
| O=c1[nH]cc(/C=N\Nc2ccccc2)c(=O)[nH]1 | 65.1% (inactive) |
| COc1cc(N)ccc1Nc1c2ccccc2nc2ccccc12 | 10.1% (inactive) |

Same assay, conditions: 100 µM

| SMILES | growth |
| --- | --- |
| S=P(N1CC1)(N1CC1)N1CC1 | 22.6% (inactive) |

From PubChem BioAssay (NCI)
